Consider 19 compounds from PubChem BioAssay (EPA / NIEHS).

Values joined by “and” are separate entries in the source; they are usually repeats but may differ in a detail not shown here. Identical values can stand only once. Active and inactive are the calls of the source. The calls were made as follows: active = hit-call score of the fitted dose curve at least 0.9, where 1 is the maximum; inactive = score below 0.9.

The nature of the first assay: CCTE_Shafer_MEA_dev_burst_duration_mean: CCTE's Neural Network Formation Assay for Mean Burst Duration, Shafer Lab (AID 2284045).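 As to AC50: curve fitted for loss meaning shorter burst duration than DMSO.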 The gist of the method: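 Primary rat cortical neurons on 48-well 16-electrode MEA plates, exposed from day 0 with renewal at DIV 5 and 9; spontaneous activity recorded on days 5, 7, 9, 12. Well-mean burst duration across bursting electrodes, collapsed as trapezoidal AUC; DMSO baseline.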
As to `OC(Cn1cncn1)(Cn1cncn1)c1ccc(F)cc1F`, the outcome was inactive.

Turning to `FC(F)(F)C(F)(F)C(F)(F)C(F)(F)C(F)(F)C(F)(F)I`, the outcome was inactive.

Regarding `CCCC(CCC)C(=O)O`, the compound was classed as inactive.

Take `CCOc1ccc2[nH]cc(C(=O)NCc3ccccc3)c(=O)c2n1`: the result was inactive.

On to `NNC(=O)c1ccncc1`, for which the call was inactive.

Take `Cn1cc[nH]c1=S`: the call was inactive.

For `OC(O)(C(F)C(O)(O)C(F)(F)F)C(F)(F)F`, the outcome was inactive.

For `CC[C@H](C)C(=O)O[C@H]1C[C@H](O)C=C2C=C[C@H](C)[C@H](CC[C@@H](O)C[C@@H](O)CC(=O)O)[C@H]21`, the compound was classed as inactive.

Regarding `OCCC(F)(F)C(F)(F)C(F)(F)C(F)(F)F`, the compound was called inactive.

As for `c1ccc2cc3ccccc3cc2c1`, the result was inactive.

Consider `FC(F)(F)COC(OCC(F)(F)F)OCC(F)(F)F`, for which the result was inactive.

Turning to `COc1cc2c(c(OC)c1OC)-c1ccc(OC)c(=O)cc1[C@@H](NC(C)=O)CC2`, the half-maximal activity concentration (AC50) was 6.51 nM (active).

With `O=C(Cl)C(F)(F)C(F)(F)C(F)(F)C(=O)Cl`, the outcome was inactive.

For `CCN(CC)C(=S)SSC(=S)N(CC)CC`, the AC50 was 103 nM (active) and 38.3 nM (active).

Turning to `c1ccc2c(c1)-c1cccc3c1c-2cc1ccccc13`, the call was inactive.

Consider `NCC(F)(F)C(F)(F)C(F)(F)C(F)(F)F`, for which the result was inactive.

For the compound `NC(=O)N1c2ccccc2C=Cc2ccccc21`, the result was inactive.

Consider `Nc1ccn([C@@H]2O[C@H](CO)[C@@H](O)[C@@H]2O)c(=O)n1`, for which the AC50 is 248 nM (active) and 1.85 µM (active).

The next assay can be described thus: CCTE_Shafer_MEA_dev_interburst_interval_mean: CCTE's Neural Network Formation Assay for Mean Interburst Interval, Shafer Lab (AID 2284046).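 Also: curve fitted for decrease in interburst interval relative to DMSO.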 The essentials: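 Developing rat cortical networks on 48-well MEAs receive compound from the day of plating. Burst intervals from each active electrode are averaged per well, and AUC over the recording days is fitted in the negative direction against DMSO.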
Turning to `OC(Cn1cncn1)(Cn1cncn1)c1ccc(F)cc1F`, the result was inactive.

As to `FC(F)(F)C(F)(F)C(F)(F)C(F)(F)C(F)(F)C(F)(F)I`, the compound was classed as inactive.

As for `CCCC(CCC)C(=O)O`, the compound was called inactive.

Take `CCOc1ccc2[nH]cc(C(=O)NCc3ccccc3)c(=O)c2n1`: the outcome was inactive.

For the compound `NNC(=O)c1ccncc1`, the outcome was inactive.

Regarding `Cn1cc[nH]c1=S`, the result was inactive.

Turning to `OC(O)(C(F)C(O)(O)C(F)(F)F)C(F)(F)F`, the call was inactive.

For `CC[C@H](C)C(=O)O[C@H]1C[C@H](O)C=C2C=C[C@H](C)[C@H](CC[C@@H](O)C[C@@H](O)CC(=O)O)[C@H]21`, the result was inactive.

Take `C[C@]12C=CC(=O)C=C1CC[C@H]1[C@@H]3C[C@@H](O)[C@](O)(C(=O)CO)[C@@]3(C)C[C@H](O)[C@@]12F`: the compound was called inactive.

Turning to `OCCC(F)(F)C(F)(F)C(F)(F)C(F)(F)F`, the compound was called inactive.

Turning to `c1ccc2cc3ccccc3cc2c1`, the call was inactive.

For `FC(F)(F)COC(OCC(F)(F)F)OCC(F)(F)F`, the compound was called inactive.

For the compound `COc1cc2c(c(OC)c1OC)-c1ccc(OC)c(=O)cc1[C@@H](NC(C)=O)CC2`, the AC50 is 15.9 nM (active).

Regarding `O=C(Cl)C(F)(F)C(F)(F)C(F)(F)C(=O)Cl`, the outcome was inactive.

With `CCN(CC)C(=S)SSC(=S)N(CC)CC`, the AC50 is 200 nM (active) and 55.2 nM (active).

On to `c1ccc2c(c1)-c1cccc3c1c-2cc1ccccc13`, for which the compound was called inactive.

As to `NCC(F)(F)C(F)(F)C(F)(F)C(F)(F)F`, the result was inactive.

On to `NC(=O)N1c2ccccc2C=Cc2ccccc21`, for which the compound was classed as inactive.

On to `Nc1ccn([C@@H]2O[C@H](CO)[C@@H](O)[C@@H]2O)c(=O)n1`, for which the half-maximal activity concentration (AC50) is 158 nM (active) and 437 nM (active).

For orientation: AC50 means the midpoint of the concentration-response curve, whichever way the signal moves.
